In the library only some 3.6% were active in any assay of this set; here they are far more common.
Mtb hypoxia inh = reduces hypoxia-regulated biosensor signal in M. tuberculosis; fluorescence inhibition, % (concentration not given with the values); 0.1% of 300,000 active; M. tuberculosis hypoxia-regulated fluorescent reporter, fluorescence; in the data active = fluorescence inhibition mostly above about 23%, no sharp cut-off; inactive = mostly below about 17%
Mtb FBA inh = inhibits M. tuberculosis FBA enzyme; inhibition, % at 1 µM; 2.3% of 360,000 active; purified M. tuberculosis FBA, fluorescence read-out; in the data active = inhibition above about 27%
Target sequence (P9WQA3 whole entry, looked up): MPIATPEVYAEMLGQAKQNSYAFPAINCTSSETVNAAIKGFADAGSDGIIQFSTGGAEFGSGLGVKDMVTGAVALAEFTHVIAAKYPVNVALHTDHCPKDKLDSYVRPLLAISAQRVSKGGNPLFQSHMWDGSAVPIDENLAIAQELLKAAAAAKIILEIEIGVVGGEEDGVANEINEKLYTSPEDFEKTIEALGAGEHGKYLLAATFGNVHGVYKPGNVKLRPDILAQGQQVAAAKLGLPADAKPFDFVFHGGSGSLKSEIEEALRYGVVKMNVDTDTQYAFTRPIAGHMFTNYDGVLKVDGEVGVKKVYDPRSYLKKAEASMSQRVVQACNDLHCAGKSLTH
Mtb betalactam = beta-lactam sensitization of Mtb H37Rv; 0.27% of 330,000 active; M. tuberculosis H37Rv growth with meropenem, percent inhibition; inhibition, % at 25 µM;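 also: growth measured after seven days incubation then overnight dye step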
DUSP3 inh = inhibitors of human VHR1 phosphatase (DUSP3) | inhibition, % at 13.3 µM | P51452 | recombinant VHR phosphatase, pNPP absorbance | AID 1654 | 0.52% of 290,000 active; in the data active = inhibition above about 50%
Target sequence (P51452 whole entry, looked up): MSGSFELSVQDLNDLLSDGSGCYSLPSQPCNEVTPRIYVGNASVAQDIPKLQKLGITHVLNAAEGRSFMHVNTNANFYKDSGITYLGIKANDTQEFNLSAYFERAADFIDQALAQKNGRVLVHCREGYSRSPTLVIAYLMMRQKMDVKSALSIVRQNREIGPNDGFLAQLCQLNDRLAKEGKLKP
GDH-TPI counter-1 = GDH-TPI coupled enzyme inhibition counter-screen; GDH-TPI coupled enzyme counterscreen, NADH absorbance; inhibition, % at 4.8 µM; 1.2% of 360,000 active; in the data active = inhibition above about 30%
Mtb FBA inh conf = Mtb FBA inhibition, confirmed. AID 651616. 78% of 5,600 active. inhibition, % at 1 µM. shares compounds with Mtb FBA inh. purified M. tuberculosis FBA, fluorescence read-out; in the data active = inhibition above about 27%
GDH-TPI counter-2 = GDH-TPI inhibition counter-screen for FBA inhibitors. inhibition, % at 1 µM. GDH-TPI coupled enzyme counterscreen, fluorescence. shares compounds with Mtb FBA inh. 81% of 5,600 active. AID 652141; in the data active = inhibition above about 10%
GDH-TPI DR = inhibits GDH-TPI coupling enzymes in dose response; 79% of 170 active; shares compounds with Mtb FBA inh; AID 652145; IC50, µM; GDH-TPI coupled enzyme assay, fluorescence, artifact counterscreen
Large screens that a line does not name were inactive (follow-up assays come after a bar, where shown). Unless noted, no rule for the calls is given here.

CCN1CCSc2ccc(C(=O)NCc3ccccc3F)cc21	Mtb FBA inh 87 | Mtb FBA inh conf active | GDH-TPI counter-2 active
C=CCOC(=O)C(=O)C=Cc1ccc2c(c1)Cc1ccccc1-2	none (no result: Mtb FBA inh, Mtb betalactam, DUSP3 inh, GDH-TPI counter-1)
COc1ccc(CNC(=O)C=Cc2ccc3[nH]cc(CCN(C)C)c3c2)cc1	none (no result: Mtb FBA inh, Mtb betalactam, DUSP3 inh, GDH-TPI counter-1)
COc1cccc(C(=O)N=c2sc3c(C)ccc(OC)c3n2C)c1	none
CCN(CC)CC(=O)Nc1cc(N(C)C)nc2ccccc12	Mtb FBA inh 36, GDH-TPI counter-1 38 | Mtb FBA inh conf 30 | GDH-TPI counter-2 26
COc1ccc2cc(C(=O)C3CCCN(C(=O)c4cc5nc(C)cc(C)n5n4)C3)ccc2c1 (stereo not given)	Mtb FBA inh 75.1 | Mtb FBA inh conf 97.5 | GDH-TPI counter-2 86.9
O=C(Nc1ccccc1)C1Cc2c(-c3ccc4c(c3)OCO4)ccnc2O1 (stereo not given)	Mtb FBA inh 46.2 (no result: Mtb hypoxia inh, Mtb betalactam, DUSP3 inh) | Mtb FBA inh conf 143.3 | GDH-TPI counter-2 145.7
COC(=O)C1=C(c2cccc(C#N)c2)CC2CCC1N2C(=O)NCC1CC1 (stereo not given)	none (no result: Mtb FBA inh, Mtb betalactam, DUSP3 inh, GDH-TPI counter-1)
CC(C)n1cnc2c(Nc3cccc(F)c3)nc(NCCO)nc21	Mtb FBA inh 32 | Mtb FBA inh conf 109 | GDH-TPI counter-2 91
CC1CCC(=O)N(CC(C)CSc2ccccc2)CC1 (stereo not given)	none (no result: Mtb FBA inh, Mtb betalactam, DUSP3 inh, GDH-TPI counter-1)
CCCC(O)(c1ccc(Cl)cc1)C(CN1CCOCC1)c1ccc(Cl)cc1 (stereo not given)	Mtb FBA inh 30, Mtb betalactam inconclusive | Mtb FBA inh conf 97 | GDH-TPI counter-2 70
Nc1ccccc1C(=O)NCc1ccc(F)cc1	Mtb FBA inh 77.2 | GDH-TPI counter-2 active
CCOc1ccc(NC(=S)Nc2cccc3ccccc23)cc1	Mtb FBA inh 58 | Mtb FBA inh conf 82 | GDH-TPI counter-2 73
Cc1nc(Cl)cc(NN=Cc2ccccc2)n1	none (no result: Mtb FBA inh, Mtb betalactam, DUSP3 inh, GDH-TPI counter-1)
COc1ccc(OC)c(C=NNC(=O)c2ccc(N(C)S(=O)(=O)c3ccccc3)cc2)c1	none (no result: Mtb FBA inh, Mtb betalactam, DUSP3 inh, GDH-TPI counter-1)
COC(=O)c1ccc2c(c1)C(C)(C)C(/C=C/c1ccc(OC)c(OC)c1OC)=[N+]2C	Mtb FBA inh 47 (no result: Mtb hypoxia inh) | Mtb FBA inh conf 78 | GDH-TPI counter-2 57
Cc1cc(=O)oc2cc3c(cc12)OCCO3	Mtb FBA inh 62 | Mtb FBA inh conf 196 | GDH-TPI counter-2 162
COCCNC(=O)c1cc2c(s1)-c1ccc(Cl)cc1SC2	Mtb FBA inh 46 | Mtb FBA inh conf 174 | GDH-TPI counter-2 160
Cc1nc2ccccc2cc1C(=O)NN=Cc1cccc([N+](=O)[O-])c1	none (no result: Mtb FBA inh, Mtb betalactam, DUSP3 inh, GDH-TPI counter-1)
COc1cccc(CNC(=O)COC(=O)/C=C/c2ccc(SC)cc2)c1	Mtb FBA inh 36.5 (no result: DUSP3 inh) | Mtb FBA inh conf active | GDH-TPI counter-2 active
CC1CCC(N2CCN(S(C)(=O)=O)CC2)CC1 (stereo not given)	Mtb FBA inh 56 | Mtb FBA inh conf 110 | GDH-TPI counter-2 102
CCCC(CNC(CNC)C(C)CC)NCC1CCC(C(C)(C)C)CC1 (stereo not given)	none (no result: Mtb FBA inh, Mtb betalactam, DUSP3 inh, GDH-TPI counter-1)
Cc1ccc(NC(=O)C(CC(C)C)NC(N)=O)cc1Cl (stereo not given)	none
COc1ccc2nc3oc(C(=O)NCCCOC(C)C)cc3cc2c1	Mtb FBA inh 111 | Mtb FBA inh conf inactive | GDH-TPI counter-2 inactive
COc1cc(C=NN=Cc2c[nH]c(=O)c(C#N)c2Nc2ccccc2)ccc1O	none (no result: Mtb FBA inh, Mtb betalactam, DUSP3 inh, GDH-TPI counter-1)
CC1CCC[C@]2(O1)OC(CCO)CC(O)C2O (stereo not given in full)	none (no result: Mtb FBA inh, Mtb betalactam, DUSP3 inh, GDH-TPI counter-1)
COc1cc(C2N(C)C(=O)c3ccccc3N2C)ccc1O (stereo not given)	Mtb FBA inh 76 | Mtb FBA inh conf inactive | GDH-TPI counter-2 inactive
c1csc(Cn2c(-c3cccs3)nc3ccccc32)c1	Mtb FBA inh 63, GDH-TPI counter-1 34 | Mtb FBA inh conf inactive | GDH-TPI counter-2 28
O=C(CN1C(=O)S/C(=C/C=C/c2ccccc2)C1=O)Nc1ccc(C(=O)O)cc1	none
CC=C(C)C(=O)NCCN1C2=NCC(Cc3ccc(O)cc3)N2CC1Cc1ccc(OC)cc1 (stereo not given)	none (no result: Mtb FBA inh, Mtb betalactam, DUSP3 inh, GDH-TPI counter-1)
CN1CCN(N=Cc2ccc(Br)cc2)CC1	none (no result: Mtb FBA inh, Mtb betalactam, DUSP3 inh, GDH-TPI counter-1)
Cc1ccc(S(=O)(=O)c2c(N)n(CCC(C)C)c3nc4ccccc4nc23)cc1	Mtb FBA inh 45.6 | Mtb FBA inh conf 107.3 | GDH-TPI counter-2 80.3
CCOC(=O)C(=CNc1ccc(C#N)cc1)C(=O)OCC	none (no result: Mtb hypoxia inh)
CCOC(=O)COc1ccc2c(c1)C(=O)CC1(CCCCC1)O2	Mtb FBA inh 53 | Mtb FBA inh conf 89 | GDH-TPI counter-2 77
CC1(C)CC(=O)C=C(Nc2ccc(O)cc2)C1	none (no result: Mtb hypoxia inh, Mtb betalactam, DUSP3 inh)
COc1ccc(-c2c[n+](CC(=O)c3ccccc3)c3n2CCCCC3)cc1	none
CCN1c2ccccc2-c2nc3ccccc3n2C1c1ccccn1 (stereo not given)	Mtb FBA inh 50.8 | Mtb FBA inh conf active | GDH-TPI counter-2 active
CCCc1cc(=O)oc2cc(OCC(=O)N3CCC(C(=O)O)(c4ccccc4)CC3)ccc12	Mtb FBA inh 76 (no result: Mtb hypoxia inh) | Mtb FBA inh conf 101 | GDH-TPI counter-2 81
CN1C(=O)c2ccccc2N(C)C1c1ccc2c(c1)OCO2 (stereo not given)	Mtb FBA inh 101 (no result: Mtb hypoxia inh) | Mtb FBA inh conf 63 | GDH-TPI counter-2 39
CCN1CC2C3C(=O)N(Cc4ccccc4)C(=O)C3[C@](C)(C1=O)N2C(=O)c1ccc(C(F)(F)F)cc1 (stereo not given in full)	none (no result: Mtb FBA inh, Mtb betalactam, DUSP3 inh, GDH-TPI counter-1)
CC1CCC2(CC1)NC(=O)N(CC(=O)Nc1ccccc1-c1ccccc1)C2=O (stereo not given)	Mtb FBA inh 54.6 | Mtb FBA inh conf inactive | GDH-TPI counter-2 inactive
Cn1c(-c2cccs2)nc2ccccc21	Mtb FBA inh 59 (not shown: Mtb hypoxia inh) | Mtb FBA inh conf inactive | GDH-TPI counter-2 inactive | GDH-TPI DR 2.6
O=C(C=Cc1cccs1)N1CCC2(CC1)Oc1ccc(F)cc1C(=O)C21CC(c2ccc(Cl)cc2)=NO1 (stereo not given)	none (no result: Mtb FBA inh, Mtb betalactam, DUSP3 inh, GDH-TPI counter-1)
CSc1ccc(/C=C/C(=O)OCC(=O)NC2CCS(=O)(=O)C2)cc1 (stereo not given)	Mtb FBA inh 63.9, GDH-TPI counter-1 34.8 (no result: DUSP3 inh) | Mtb FBA inh conf 36.6 | GDH-TPI counter-2 24.4
COc1ccc(/C=N/Nc2cc(C)nc(NS(=O)(=O)c3ccc(C)cc3)n2)cc1	none (no result: Mtb hypoxia inh)
Oc1ccc(C=NNC(=S)NC2CC3CCC2C3)cc1 (stereo not given)	none (no result: Mtb FBA inh, Mtb betalactam, DUSP3 inh, GDH-TPI counter-1)
Cc1ccc(NC(=O)CCC(=O)NN=Cc2coc3ccccc3c2=O)cc1	none (no result: Mtb FBA inh, Mtb betalactam, DUSP3 inh, GDH-TPI counter-1)
COC(=O)c1ccc(C(=O)OC)c(=O)[nH]1	Mtb FBA inh 62.5 | Mtb FBA inh conf inactive | GDH-TPI counter-2 inactive
O=C(NN=Cc1c[nH]c2ccccc12)c1cccc(O)c1	none (no result: Mtb FBA inh, Mtb betalactam, DUSP3 inh, GDH-TPI counter-1)
Cn1c2ccccc2c(=O)c2ccc(C#CC3(N)CCCCC3)cc21	Mtb FBA inh 92 | Mtb FBA inh conf 35 | GDH-TPI counter-2 19
COc1ccc(CC(=O)N2CCN(c3ccc(C4=NNC(=O)CC4C)cc3)CC2)cc1 (stereo not given)	Mtb FBA inh 32 (no result: Mtb hypoxia inh) | Mtb FBA inh conf 162 | GDH-TPI counter-2 132

Screens as filed in PubChem BioAssay.
